This note sets out measurements from ChEMBL document CHEMBL3988442, “University of Dundee, Small-Polar-MMV Screening Library” (2021).

Screen size: about 48,000 compounds; about 13,000 (27%) showed an effect of 50% or more. Some of the results follow.

This test has as its system Wolbachia pipientis. The test can be described thus: Anti-Wolbachia Cell-Based Screen. The arrangement: scale not given: in the data most compounds retested in dose-response had high values. In kind it is functional. The conditions noted are these: 5 µM.
As to `CS(=O)(=O)CCCNC1(c2cccc(Cl)c2)CCCC1`, the “Percent Effect” value is recorded as -3.433%. As for `CC(C)c1noc(CCC(=O)N2CCN(C)CC2c2ccccc2)n1` (stereo unspecified), the “Percent Effect” value is 2.762%. On to `CC1CCCCN1C(=O)c1ccc(Br)s1` (stereo unspecified), for which the “Percent Effect” value is listed as 10.55%. In the case of `CCCN1CCCn2nc(CNC(=O)CN(C)C3CCCC3)cc2C1`, the “Percent Effect” value is on record as -1.804%. Then `CC(C)N(C)Cc1ncn2c1CN(C(=O)C1CCCO1)CCC2` (stereo unspecified), with 102%.

In the case of `COCC1CN(C(=O)C2=CCCC2)Cc2cnn(CC3CC3)c21` (stereo unspecified), the “Percent Effect” value is on record as -0.9151%.

For `CN(C(=O)CC1=CCCCC1)C1CCCN(C2Cc3ccccc3C2)C1` (stereo unspecified), the “Percent Effect” value is -26.45%. In the case of `NC(=O)c1ccc(N2CCCCC2)c(NC(=O)c2ccc(Br)cc2)c1`, the “Percent Effect” value is given as 7.886%. As to `CC(C)n1cc(CN2CCCN(C(=O)CC3CCCCC3)CC2)cn1`, the “Percent Effect” value was 102.4%. Then `CN(C(=O)c1ccco1)C1CCC(NC(=O)OC(C)(C)C)CC1` (stereo unspecified), with -29.92%; and `CN(C)[C@H]1CCN(c2nc(C(C)(C)C)nc3c2cnn3C)C1`, with -2.508%. To `O[C@H]1[C@H](n2cc(-c3ccccc3)nn2)c2ccccc2C12CCNCC2` belongs -3.237%; to `CC(C)(C)n1ncc(NCC(O)c2ccc(F)c(F)c2)c(Cl)c1=O` (stereo unspecified), 100.9%; to `CCN1CCN(c2ccc(F)cc2C(C)NCc2noc(C)n2)CC1` (stereo unspecified), 6.672%. To `COCCn1cc2c(n1)C(CNCc1nccs1)OCC2.O=C(O)C(F)(F)F.O=C(O)C(F)(F)F` (stereo unspecified) belongs 108.5%. In the case of `COCCOc1ccc(S(=O)(=O)Nc2cccc(O)c2F)cc1C`, the “Percent Effect” value is on record as -10.79%.

On to `COc1ccccc1CC(=O)N1CCC(NCc2cc[nH]c2)CC1`, for which the “Percent Effect” value is reported as 5.746%. Regarding `CN(C)Cc1nc(-n2cnc(C(=O)NC3CCCC3)c2)n2ccccc12`, the “Percent Effect” value worked out at 115.9%. To `COC(=O)C(c1ccccc1)N(C)C(=O)c1ccnc(C)n1` (stereo unspecified) belongs 100.7%; to `Cc1cc(CNc2ccc3nc(C)sc3c2)no1`, 5.343%; to `Cc1nc(CN2CCCC(N(C)Cc3cnc(C)s3)C2)no1` (stereo unspecified), 2.952%. Then `CN1CC(=O)N(c2cccnc2)CC12CCN(C(=O)c1cccn1C)C2.O=C(O)C(F)(F)F.O=C(O)C(F)(F)F` (stereo unspecified), with 108.5%; and `CC(C)CN1CCN(C(=O)Nc2cc(C(F)(F)F)c[nH]c2=O)CC1`, with -8.263%. Consider `COc1ccc(NC(=O)CCC2CCCN(S(=O)(=O)C3CC3)C2)c(C)c1` (stereo unspecified), for which the “Percent Effect” value is on record as -10.5%. Take `CC(Cn1ccnc1)NC(=O)NCCc1ccccn1` (stereo unspecified): the “Percent Effect” value is given as -12.71%.

In the case of `CCOC1CCCN(C(=O)c2ccccc2NCc2cccnc2)C1` (stereo unspecified), the “Percent Effect” value turned out to be 55.92%. Turning to `Cc1nc(CN2CCCN(C(=O)c3ccccn3)CC2)oc1C`, the “Percent Effect” value came to 3.458%. Then `CO[C@@H]1CO[C@@]2(CCN(C(=O)COc3ccccc3C)C2)C1`, with -3.612%. As to `CN(CC1(O)CCCN(c2ccccn2)C1)C(=O)Cc1ccsc1` (stereo unspecified), the “Percent Effect” value is listed as -7.252%. To `NC(=O)c1cc(C2CCCN(CCc3ccccn3)C2)n[nH]1` (stereo unspecified) belongs -3.119%; to `Cc1ccsc1C(=O)N1CCC2(CC(C(=O)N(C)C(C)C)=NO2)C1` (stereo unspecified), 115.3%; to `O=C(NC1CC(=O)N(C2Cc3ccccc3C2)C1)c1csnn1` (stereo unspecified), -8.023%. Take `COc1ccc(CNC(=O)CCc2nnc3ccccn3c2=O)cc1`: the “Percent Effect” value is 126.1%. `CC(C)NC(=O)NC[C@H]1OC[C@@H](NCc2cccs2)[C@@H]1O`: the “Percent Effect” value amounted to 11.97%. On to `CC(NC(=O)CCC(=O)c1cccs1)c1nnc2n1CCC2` (stereo unspecified), for which the “Percent Effect” value came out at 109.2%. To `CC(=O)N1CCN(C(=O)CNc2ccc3sccc3c2)CC1` belongs -10.18%.
